The text below walks through data of PubChem BioAssay (NCI).

The structures appear in SMILES notation. The panel holds about 83,000 compounds, 20% with a hit somewhere; the sample as a whole holds those more often.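 Compound tested at a single concentration for 48 hours in 96-well plates; a percent growth value below 10 was scored as active.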 A number with no mark means an inactive call. Activity calls are given as the source filed them.

Among the test systems are DU-145 prostate; K-562 leukemia; MALME-3M melanoma; MDA-MB-231 breast; RXF 393 renal; SF-268 CNS; SF-295 CNS; SF-539 CNS; UACC-257 melanoma; M14 melanoma.
Holding throughout (assay): NCI-60 one-dose screen, 48 h (100 = growth as untreated, 0 = no growth, -100 = all killed)
Holding throughout (conditions): 10 µM

Regarding `OC(CNC1CCCC1)Cn1c2ccccc2c2ccccc21` (stereo not given), the growth with DU-145 prostate is 23%; with K-562 leukemia, 3.31% (active); in the assay with MALME-3M melanoma, -70.8% (active); in the assay on MDA-MB-231 breast, -23.9% (active); in the assay on RXF 393 renal it was 31.2%; in the assay on SF-268 CNS it was 44.8%. The growth in the assay on SF-295 CNS is -29.8% (active); in the assay on SF-539 CNS, -69.9% (active); with UACC-257 melanoma, -13.2% (active); with M14 melanoma, -68.1% (active).
As for `O=S(=O)(NCl)c1ccccc1`, the growth with DU-145 prostate was 106%; in the assay on K-562 leukemia, 97.3%; in the assay with MALME-3M melanoma it was 97.5%; in the assay with MDA-MB-231 breast, 115%; in the assay on RXF 393 renal, 109%; in the assay with SF-268 CNS, 99.9%. Moreover, the growth in the assay on SF-295 CNS is 94.3%; with SF-539 CNS it was 106%; in the assay on UACC-257 melanoma it was 103%; in the assay with M14 melanoma, 107%.
Turning to `CCCCCCCCCCCC(=O)NCCCN(C)C`, the growth in the assay on DU-145 prostate is 107%; in the assay with K-562 leukemia, 59.4%; with MALME-3M melanoma, 111%; with MDA-MB-231 breast it was 79.1%; in the assay with RXF 393 renal, 116%; in the assay on SF-268 CNS, 96.2%. Moreover, the growth is 95.6% in the assay on SF-295 CNS, 86.6% in the assay with SF-539 CNS, 94.7% in the assay with UACC-257 melanoma and 98.1% in the assay on M14 melanoma.
Turning to `N=C(N)c1ccc(-c2ccc(-c3cccs3)s2)nc1`, the growth in the assay on DU-145 prostate was 64.4%; in the assay on K-562 leukemia, -14.9% (active); with MALME-3M melanoma, 57.1%; in the assay on MDA-MB-231 breast, 8.8% (active); in the assay on RXF 393 renal, 30.8%; in the assay on SF-268 CNS, 70.1%. The growth in the assay with SF-295 CNS was 7.11% (active); in the assay with SF-539 CNS, 84.5%; in the assay on UACC-257 melanoma, 63.2%; in the assay on M14 melanoma, 75%.
In the case of `COc1cc(-c2nc3ccc(C)cc3[nH]2)ccc1OCC(=O)N=Nc1c(O)[nH]c2ccccc12`, the growth in the assay on DU-145 prostate is 2.84% (active); with K-562 leukemia, -62.9% (active); with MALME-3M melanoma it was -68.8% (active); in the assay with MDA-MB-231 breast, -81.2% (active); in the assay with RXF 393 renal, -9.89% (active); with SF-268 CNS it was -35.6% (active). The growth with SF-295 CNS was -52.8% (active); in the assay on SF-539 CNS, -88.5% (active); with UACC-257 melanoma, 13.8%; with M14 melanoma it was -72.8% (active).
Consider `CCc1c(C)[nH]c(=O)c(C(N)=O)c1C#N`, for which the growth in the assay on DU-145 prostate was 115%; in the assay with K-562 leukemia, 114%; in the assay with MALME-3M melanoma it was 103%; with MDA-MB-231 breast, 102%; with RXF 393 renal, 108%; in the assay on SF-268 CNS, 105%. The growth in the assay with SF-295 CNS was 98.1%; in the assay with SF-539 CNS, 92.9%; in the assay with UACC-257 melanoma, 92.5%; with M14 melanoma, 97.5%.
Take `CN(C)c1ccc2c(c1)OC(N)=C(C#N)C2c1ccc2c(c1)CCCN2C` (stereo not given): the growth was 25.7% in the assay with DU-145 prostate; 16.5% with K-562 leukemia; 67.8% with MALME-3M melanoma; 38.6% in the assay with MDA-MB-231 breast; 8.31% (active) in the assay on RXF 393 renal; 49.4% in the assay with SF-268 CNS. For the same compound, the growth in the assay with SF-295 CNS was -14.4% (active); in the assay with SF-539 CNS, -2.99% (active); in the assay on UACC-257 melanoma it was 54.7%; in the assay on M14 melanoma it was 2.75% (active).
Turning to `COc1cc(C2C(C#N)=C(c3c[nH]c4ccccc34)Nc3nc(N)[nH]c(=O)c32)cc(OC)c1OC` (stereo not given), the growth was 86.5% in the assay on DU-145 prostate; 50.4% in the assay on K-562 leukemia; 71.1% in the assay with MALME-3M melanoma; 89.5% with MDA-MB-231 breast; 73.2% in the assay on RXF 393 renal; 88.3% with SF-268 CNS. The growth was 97.6% in the assay with SF-295 CNS, 48.4% in the assay on SF-539 CNS, 99.1% in the assay with UACC-257 melanoma and 95.7% with M14 melanoma.
For the compound `O=c1c2cccc3c(Nc4ccc(Br)cn4)ccc(c32)c2nc3ccccc3n12`, the growth with DU-145 prostate is 99.4%; in the assay with K-562 leukemia it was 101%; in the assay with MALME-3M melanoma it was 96.3%; with MDA-MB-231 breast it was 66.2%; in the assay on RXF 393 renal, 99.8%; with SF-268 CNS, 98.3%. In addition, the growth in the assay on SF-295 CNS was 87.1%; in the assay with SF-539 CNS it was 89.9%; in the assay with UACC-257 melanoma, 102%; in the assay with M14 melanoma, 96.8%.
Take `Fc1ccc(Nc2ccnc(N3CCN(c4ccnc5cc(Cl)ccc45)CC3)n2)cc1`: the growth in the assay on DU-145 prostate is 77%; in the assay with K-562 leukemia, 16%; in the assay with MALME-3M melanoma, 52.9%; in the assay on MDA-MB-231 breast, 56%; with RXF 393 renal it was 66.7%; in the assay with SF-268 CNS, 72.4%. Besides, the growth in the assay with SF-295 CNS is 39.6%; with SF-539 CNS, 51.4%; with UACC-257 melanoma, 61.1%; with M14 melanoma it was 43.4%.
On to `Fc1ccc(-c2cc(C(Cl)Cl)no2)cc1`, for which the growth was 100% in the assay on DU-145 prostate; 128% in the assay with K-562 leukemia; 93.3% with MALME-3M melanoma; 95.1% with MDA-MB-231 breast; 103% in the assay with RXF 393 renal; 100% in the assay on SF-268 CNS. The growth in the assay with SF-295 CNS is 97.1%; in the assay on SF-539 CNS, 106%; with UACC-257 melanoma, 120%; in the assay with M14 melanoma, 89.3%.
For `Cc1ccc([P+](Cc2ccc([N+](=O)[O-])cc2)(c2ccc(C)cc2)c2ccc(C)cc2)cc1`, the growth in the assay with DU-145 prostate is 78.3%; in the assay on K-562 leukemia, 11.2%; with MALME-3M melanoma, -15% (active); in the assay on MDA-MB-231 breast, 41.6%; with RXF 393 renal, 67.2%; with SF-268 CNS it was 54.2%. The growth was 45.2% in the assay on SF-295 CNS, 69% in the assay with SF-539 CNS, -14.6% (active) in the assay with UACC-257 melanoma and 19% with M14 melanoma.
`COc1cc(C2CC(=O)Nc3c2c(C)nn3-c2nc3ccccc3[nH]2)cc(OC)c1O` (stereo not given): the growth in the assay with DU-145 prostate is 96.4%; in the assay on K-562 leukemia, 75.7%; with MALME-3M melanoma it was 47.3%; in the assay with MDA-MB-231 breast, 7.76% (active); in the assay on RXF 393 renal, 10.4%; with SF-268 CNS, 40.1%. The growth with SF-295 CNS is -34.2% (active); in the assay on SF-539 CNS it was 72.8%; in the assay on UACC-257 melanoma, 44.4%; with M14 melanoma, 9.64% (active).
For the compound `Nc1c(CNCc2nnn(Cc3ccccc3)c2N)nnn1Cc1ccccc1`, the growth with DU-145 prostate is 107%; in the assay with K-562 leukemia, 93.6%; in the assay on MALME-3M melanoma it was 79.9%; with MDA-MB-231 breast, 108%; with RXF 393 renal it was 99.7%; with SF-268 CNS, 103%. For the same compound, the growth with SF-295 CNS was 101%; with SF-539 CNS, 95.6%; in the assay with UACC-257 melanoma, 103%; in the assay with M14 melanoma it was 98.5%.
